# Only a selection was taken, and hits are over-represented in it overall.
# Methyltransferases = Primary Screen for Target Class Profiling of Small Molecule Inhibitors of Methyltransferases; calls only at 40 µM; AID 1745853, 2022; purified enzyme, MTase-Glo SAH luminescence; stronger effect = lower value; hit rate 3.9% among 25,000; call rule not given here
#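 Each enzyme was assayed with SAM and its substrate. SAH formation detected by MTase-Glo luminescence; single-point 40 uM screen[…].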
# Numbers without * were called inactive; i = inactive; + = active, no number; ! = not active in a repeat. % is scaled to controls: 0 for no effect and ±100 for the full control effect.
SMILES,Methyltransferases
Cc1ccc(-c2nnc3n(CCc4ccccc4)c(=O)c4ccccc4n23)cc1,i
Cc1cccc(Cn2nc3n(CC(C)C)c(=O)c4ccc(C(=O)NCC(C)C)cc4n3c2=O)c1,i
O=C(Nc1cccc(Nc2cc(Nc3cccc(C(F)(F)F)c3)ncn2)c1)C1CC1,+
COc1ccc(O)c(CN2CCCC(Nc3ccc(F)cc3)C2)c1 (stereo not drawn),i
CCOP(=O)(Cc1ccc(C(=O)Nc2ccc(Br)cc2C#N)cc1)OCC,i
O=C(O)/C=C/c1ccc(-c2ccc(O)c(C34CC5CC(CC(C5)C3)C4)c2)cc1,+
C[C@@]1(C(=O)O)CCC[C@@]2(C)C3=CC[C@H]4C[C@@]3(CC[C@H]12)CC4(O)CO (stereo partly drawn),i
Cn1cncc1C(N)(c1ccc(Cl)cc1)c1ccc2c(c1)c(-c1cccc(Cl)c1)cc(=O)n2C (stereo not drawn),+
Cc1ccc(CNC(=O)c2ncn3c2C(=O)N(C2CC2)C(C)(C(=O)NC2CCCC2)C3)cc1 (stereo not drawn),i
CC(C)=CCC/C(C)=C/CO[C@@H]1O[C@H](CO)[C@@H](O)[C@H](O)[C@H]1O,i
O=C(CCc1nnc2n(Cc3ccc(F)cc3)c(=O)c3ccccc3n12)NCc1ccccc1,i
CCn1cc(CN2CCN(C(=O)CCc3ccccc3)CC2)ccc1=O,i
Cc1[nH]c(/C=C2\C(=O)Nc3cc(-c4ccccc4)ccc32)c(C)c1CCC(=O)O,i
Cn1cncc1CNC(=O)c1nc(-c2cccc(N3CCOCC3)c2)cc2c1ccn2C,i
CC1OC(OC2C(CO)OC(OCC3OC(OC(=O)C45CCC(C)(C)CC4C4=CCC6C7(C)CCC(OC8OC(C(=O)O)C(O)C(OC9OC(CO)C(O)C(O)C9O)C8O)C(C)(C)C7CCC6(C)C4(C)CC5)C(O)C(O)C3O)C(O)C2O)C(O)C(O)C1O (stereo not drawn),i
COc1cccc(CN2C(=O)c3ccc(-c4ccco4)n3CC2(C)C(=O)NC2CCCC2)c1 (stereo not drawn),i
CC(C)CCn1c(=O)c2ccccc2n2c(SCC(=O)Nc3cccc(Cl)c3)nnc12,i
C=C1C(=O)O[C@H]2CC(=C)[C@H]3CC[C@@](C)(O)[C@@H]3CC12 (stereo partly drawn),+
CC1(C=O)CCCC2(C)C1CCC13CC(CO)C(CCC12)C3 (stereo not drawn),i
Cc1ccc(N2C(=O)c3cc(-c4ccco4)nn3CC2(C)C(=O)NC2CCCCCC2)cc1Cl (stereo not drawn),i
CC(C)(O)CCc1cccc(C(=O)NCCCc2ccccn2)c1,i
Cc1cccc(-c2n[nH]n3c2nc(=O)c2ccc(C(=O)NCc4ccc(Cl)cc4)cc23)c1,i
COc1cc(N2CCC(N(C)C)CC2)ccc1Nc1ncc(Cl)c(Nc2ccccc2P(C)(C)=O)n1,+
CCOc1ccc(CCNC(=O)CCCn2ccc3cc(S(=O)(=O)N4CCCC4)ccc32)cc1,i
CCCn1c(=O)c2cc(Cl)ccc2n2c(SCC(=O)Nc3ccccc3C)nnc12,i
SMILES,Methyltransferases
CC1CCN(CCCNC(=O)CCc2nnc3n(Cc4ccc(F)cc4)c(=O)c4ccccc4n23)CC1,+
CC1CCC(NC(=O)Cn2ccc3cc(S(=O)(=O)N4CCCCC4)ccc32)CC1 (stereo not drawn),i
Fc1ccc(OC2CN(CC3CCCCC3)C2)c(F)c1,i
CCOc1cc2ncc(C#N)c(Nc3ccc(OCc4ccccn4)c(Cl)c3)c2cc1NC(=O)/C=C/CN(C)C,i
O=C(c1ccnc(-c2ccncc2)c1)N1CCCC1,i
O=C(Cn1ccc2cc(S(=O)(=O)N3CCCC3)ccc21)NCc1cccc(Br)c1,i
COc1ccccc1-n1cc(C(=O)N2CCCC2c2nonc2C)cn1 (stereo not drawn),i
Cn1c(=O)n(C)c2cc(S(=O)(=O)Nc3cccc(C(F)(F)F)c3)ccc21,i
COc1ccc(NC(=O)/C=C/c2ccc(Cl)cc2)cc1,+
Cc1[nH]cnc1C1CCN(c2nc3cccc4c3n2CCC4=O)CC1,+
C[C@@H]1O[C@@H](O[C@H]2[C@H](OC(=O)[C@]34CCC(C)(C)C[C@H]3C3=CCC5[C@@]6(C)C[C@H](O)[C@H](O[C@@H]7O[C@H](CO)[C@@H](O)[C@H](O)[C@H]7O)[C@@](C)(CO)C6[C@H](O)C[C@@]5(C)[C@]3(C)CC4)OC[C@H](O)[C@@H]2O)[C@H](O)[C@H](O)[C@H]1O[C@@H]1OC[C@@H](O)[C@H](O[C@@H]2OC[C@](O)(CO)[C@H]2O)[C@H]1O (stereo partly drawn),i
CCc1ccccc1NS(=O)(=O)c1cc2c(cc1C)n(C)c(=O)n2C,i
CCOC(=O)c1cc2n(n1)CC(C)(C(=O)NCCC(C)C)N(c1ccc(C)c(C)c1)C2=O (stereo not drawn),i
CC(=O)O[C@@H]1[C@@H](O)[C@H](C)O[C@@H](O[C@H]2[C@@H]3C=CO[C@@H](O[C@@H]4O[C@H](CO)[C@@H](O)[C@H](O)[C@H]4O)[C@@H]3[C@@]3(CO)O[C@@H]23)[C@@H]1OC(=O)/C=C/c1ccccc1,i
COc1ccc2c(c1)C(CN1CCN(CC(=O)OC(C)(C)C)CC1)=CC(C)(C)O2,i
N[C@@H](Cc1c[nH]c2ccccc12)C(=O)O,i
CCOc1ccc(C(=O)Cn2nc3n(C)c(=O)c4ccc(C(=O)NC5CCCC5)cc4n3c2=O)cc1,i
CN(C)C/C=C(/c1ccc(Br)cc1)c1cccnc1,+
CCCn1c(=O)c2ccccc2n2c(=O)n(Cc3ccc(F)cc3)nc12,i
C/C=C/C=C/c1cc2c(C=O)c(O)c(CC=C(C)C)cc2o1,i
CSCC(=O)N[C@H]1CCN2C(=O)c3ccc(Cl)cc3NC(=O)[C@@H]2C1,i
CC(C)(Sc1ccc(CCN(CCCCC2CCCCC2)C(=O)NC2CCCCC2)cc1)C(=O)O,+!
Cc1noc(C)c1CCCNC(=O)c1ccc(NC[C@H]2C[C@H]3C=C[C@H]2C32CC2)nc1,i
O=C(Nc1ccc(F)cc1)N1CCn2cccc2C1Cc1ccccc1 (stereo not drawn),i
CC(Nc1nc2c(S(=O)(=O)c3ccc(Cl)cc3)nnn2c2ccccc12)c1ccccc1 (stereo not drawn),i
SMILES,Methyltransferases
O=C(NCc1ccc(Cl)cc1)c1ccc2c(=O)nc3c(-c4ccc(F)cc4)n[nH]n3c2c1,i
COc1cccc(N2C(=O)c3cc4sccc4n3CC2(C)C(=O)NC2CCCCCC2)c1 (stereo not drawn),i
O=C1NC(=O)c2c1c(-c1ccccc1)cc1[nH]c3ccc(O)cc3c21,+
COc1cccc(N2CCN(C(=O)CCc3nnc4n(Cc5ccc(C)cc5)c(=O)c5ccccc5n34)CC2)c1,i
CC(=O)Nc1ccc(N2C(=O)c3ccc(-c4ccco4)n3CC2(C)C(=O)NCc2ccccc2)cc1 (stereo not drawn),i
CC(C)[C@@](C)(O)[C@@H]1CN(c2nc(-c3[nH]nc4ncccc34)c(F)cc2Cl)CCN1,+
COc1ccc(N2CCN(c3nc(C(=O)NCc4cccc(C)c4)cs3)CC2)cc1,i
COC(=O)c1ccccc1N1C(=O)CSc2c(c3ccccc3n2C)C1C(=O)NCc1ccccc1OC (stereo not drawn),i

# Assay outcomes (PubChem)
